Data taken from PubChem BioAssay (EPA / NIEHS).
Values joined by “and” are separate entries in the source; they are usually repeats but may differ in a detail not shown here. Equal values may be shown once. Some structures have more than one record in an assay (separate samples or runs), and their calls can disagree. Active and inactive are the calls of the source. Rule for the calls: active = hit-call score of the fitted dose curve at least 0.9, where 1 is the maximum; inactive = score below 0.9.

Tests used:
[1] = read-out: Vascular cell adhesion molecule 1 (VCAM1), VCAM1 (gene 7412); assay: BSK_4H_VCAM1: BioMAP Diversity Plus: 4H Assay for Vascular cell adhesion molecule 1 (VCAM1) Biomarker Activity (AID 2283033); conditions: primary human endothelial cells (HUVEC); actives raise or lower the signal
Outline: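 HUVEC, 24 h post-dose; VCAM-1 by ELISA. Bidirectional curve fit vs DMSO baseline. Parallel SRB total-protein stain (0.1% SRB after 10% TCA fixation, 560 nm) for cytotoxicity.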

[2] = read-out: Interferon-gamma inducible Protein 10 (IP10), CXCL10 (gene 3627); assay: BSK_BE3C_IP10: BioMAP Diversity Plus: BE3C Assay for Interferon-gamma inducible Protein 10 (IP10) Biomarker Activity (AID 2283034); conditions: primary human bronchial epithelial cells; actives raise or lower the signal
Outline: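 ELISA readout of IP-10 in BE3C system: primary human bronchial epithelial cells, 24 h post-dosing; bidirectional curve fit vs DMSO baseline.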

[3] = read-out: Urokinase-type plasminogen activator receptor (uPAR), PLAUR (gene 5329); assay: BSK_BE3C_uPAR: BioMAP Diversity Plus: BE3C Assay for Urokinase-type plasminogen activator receptor (uPAR) Biomarker Activity (AID 2283039); conditions: primary human bronchial epithelial cells; actives raise or lower the signal
Outline: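 ELISA readout of uPAR on human lung primary bronchial epithelial cells, 24 h post-dosing. Bidirectional curve fit relative to DMSO vehicle baseline; gain or loss of signal both scored.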

[4] = read-out: Interleukin-6 (IL6), IL6 (gene 3569); assay: BSK_CASM3C_IL6: BioMAP Diversity Plus: CASM3C Assay for Interleukin-6 (IL6) Biomarker Activity for (AID 2283040); conditions: primary human coronary artery smooth muscle cells; actives raise or lower the signal
[5] = read-out: Macrophage colony-stimulating factor (MCSF), CSF1 (gene 1435); assay: BSK_CASM3C_MCSF: BioMAP Diversity Plus: CASM3C Assay for Macrophage colony-stimulating factor (MCSF) Biomarker Activity (AID 2283044); conditions: primary human coronary artery smooth muscle cells; actives raise or lower the signal;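 note: M-CSF protein amount quantified by ELISA after 24 h exposure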
[6] = read-out: Low-density lipoprotein receptor (LDLR), LDLR (gene 3949); assay: BSK_CASM3C_LDLR: BioMAP Diversity Plus: CASM3C Assay for Low-density lipoprotein receptor (LDLR) Biomarker Activity (AID 2283045); conditions: primary human coronary artery smooth muscle cells; actives raise or lower the signal;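 note: LDLR protein level on the cell surface quantified by ELISA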
[7] = read-out: Monocyte Chemoattractant Protein-1 (MCP1), CCL2 (gene 6347); assay: BSK_CASM3C_MCP1: BioMAP Diversity Plus: CASM3C Assay for Monocyte Chemoattractant Protein-1 (MCP1) Biomarker Activity (AID 2283046); conditions: primary human coronary artery smooth muscle cells; actives raise or lower the signal
[8] = BSK_CASM3C_Proliferation: Cell Proliferation Assessment in the BioMAP Diversity Plus: CASM3C Assay (AID 2283047); conditions: primary human coronary artery smooth muscle cells;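 note: sulforhodamine B total protein stain as relative cell number at 560 nm; sub-confluent cells exposed 48 h before staining; fitted both ways against DMSO so gain or loss of cell number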
[9] = BSK_CASM3C_SRB: Viability Assessment in the BioMAP Diversity Plus: CASM3C Assay (AID 2283050); conditions: primary human coronary artery smooth muscle cells;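 note: cells exposed to compound for 24 h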
[10] = read-out: Tissue Factor, F3 (gene 2152); assay: BSK_CASM3C_TissueFactor: BioMAP Diversity Plus: CASM3C Assay for Tissue Factor Biomarker Activity (AID 2283052); conditions: primary human coronary artery smooth muscle cells; actives raise or lower the signal;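 note: cell surface tissue factor protein level read by ELISA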
[11] = read-out: Interferon-gamma inducible Protein 10 (IP10), CXCL10 (gene 3627); assay: BSK_hDFCGF_IP10: BioMAP Diversity Plus: hDFCGF Assay for Interferon-gamma inducible Protein 10 (IP10) Biomarker Activity (AID 2283053); conditions: primary human foreskin fibroblasts; actives raise or lower the signal
Outline: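 ELISA read-out of IP-10 (CXCL10) from primary human skin fibroblasts, 24 h after compound addition. Gain or loss of signal versus DMSO baseline, bidirectional curve fitting.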

[12] = read-out: Vascular cell adhesion molecule 1 (VCAM1), VCAM1 (gene 7412); assay: BSK_CASM3C_VCAM1: BioMAP Diversity Plus: CASM3C Assay for Vascular cell adhesion molecule 1 (VCAM1) Biomarker Activity (AID 2283055); conditions: primary human coronary artery smooth muscle cells; actives raise or lower the signal;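 note: VCAM-1 protein level quantified by ELISA on the cells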
[13] = read-out: Epidermal growth factor receptor (EGFR), EGFR (gene 1956); assay: BSK_hDFCGF_EGFR: BioMAP Diversity Plus: hDFCGF Assay for Epidermal growth factor receptor (EGFR) Biomarker Activity (AID 2283057); conditions: primary human foreskin fibroblasts; actives raise or lower the signal
Outline: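 ELISA readout of EGFR on human dermal fibroblasts (primary foreskin cells), 24 h post-dosing; bidirectional curve fit vs DMSO baseline, gain or loss of signal scored.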

[14] = read-out: Interleukin-8 (IL8), CXCL8 (gene 3576); assay: BSK_hDFCGF_IL8: BioMAP Diversity Plus: hDFCGF Assay for Interleukin-8 (IL8) Biomarker Activity (AID 2283058); conditions: primary human foreskin fibroblasts; actives raise or lower the signal
Outline: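 Cells used are human skin primary fibroblasts. Chemical is added, cultures run 24 h, then IL-8 is quantified by ELISA, and gain or loss versus DMSO control is fitted in both directions.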

[15] = BSK_hDFCGF_Proliferation: Cell Proliferation Assessment in the BioMAP Diversity Plus: hDFCGF Assay (AID 2283059); conditions: primary human foreskin fibroblasts;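 note: curves fitted for both rise and fall of signal versus DMSO baseline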
Outline: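 Steps: dose primary human dermal fibroblasts (foreskin); […] fix in 10% TCA; stain with 0.1% SRB; read 560 nm; fit gain or loss of signal against DMSO.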

[16] = read-out: TIMP metallopeptidase inhibitor 1 (TIMP1), TIMP1 (gene 7076); assay: BSK_hDFCGF_TIMP1: BioMAP Diversity Plus: hDFCGF Assay for TIMP metallopeptidase inhibitor 1 (TIMP1) Biomarker Activity (AID 2283062); conditions: primary human foreskin fibroblasts; actives raise or lower the signal
Outline: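 Human skin fibroblasts (primary), hDFCGF system; compound exposure 24 h; TIMP-1 by ELISA; bidirectional fit vs DMSO negative control; overt cytotoxicity by SRB in parallel wells.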

[17] = read-out: Monokine induced gamma interferon (MIG), CXCL9 (gene 4283); assay: BSK_hDFCGF_MIG: BioMAP Diversity Plus: hDFCGF Assay for Monokine induced gamma interferon (MIG) Biomarker Activity (AID 2283063); conditions: primary human foreskin fibroblasts; actives raise or lower the signal
Outline: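 Chemicals were added to primary human foreskin fibroblast cultures, which were sampled 24 h later. MIG levels were then quantified by ELISA and responses fitted in both directions relative to DMSO.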

[18] = read-out: Matrix Metallopeptidase 1 (MMP1), MMP1 (gene 4312); assay: BSK_hDFCGF_MMP1: BioMAP Diversity Plus: hDFCGF Assay for Matrix Metallopeptidase 1 (MMP1) Biomarker Activity (AID 2283064); conditions: primary human foreskin fibroblasts; actives raise or lower the signal
Outline: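 MMP1 levels quantified by ELISA 24 h after dosing human dermal fibroblast cultures, with parallel SRB total-protein staining for overt cytotoxicity. Data fitted in both directions against DMSO baseline.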

[19] = read-out: Plasminogen activator inhibitor-1 (PAI1), SERPINE1 (gene 5054); assay: BSK_hDFCGF_PAI1: BioMAP Diversity Plus: hDFCGF Assay for Plasminogen activator inhibitor-1 (PAI1) Biomarker Activity (AID 2283066); conditions: primary human foreskin fibroblasts; actives raise or lower the signal
Outline: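 ELISA readout of PAI-1 from primary human skin fibroblast cultures, 24 h after compound addition. Gain or loss of signal was fitted bidirectionally against DMSO baseline.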

[20] = read-out: Interferon-gamma inducible Protein 10 (IP10), CXCL10 (gene 3627); assay: BSK_KF3CT_IP10: BioMAP Diversity Plus: KF3CT Assay for Interferon-gamma inducible Protein 10 (IP10) Biomarker Activity (AID 2283068); conditions: primary human keratinocytes with fibroblasts; actives raise or lower the signal
Outline: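 KF3CT co-culture (keratinocytes + foreskin fibroblasts), 24 h compound, IP-10 by ELISA; bidirectional fit vs DMSO baseline.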

Measured: AC50

Nc1ccc(-c2ccc(N)c(N)c2)cc1N
active: [5] 8.36 µM | [10] 11.3 µM | [12] 10 µM
inactive: all other assays above

CC(C)(C)C(O)C(Oc1ccc(-c2ccccc2)cc1)n1cncn1 (stereo unspecified)
active: [1] 31.5 µM | [2] 6.71 µM | [4] 30.9 µM | [5] 20 µM | [6] 20 µM | [7] 29.2 µM | [8] 26.3 µM | [9] 30.5 µM | [10] 14.4 µM | [12] 30.9 µM
inactive: all other assays above

O=C(O)CCCc1ccc(N(CCCl)CCCl)cc1
active: [1] 27.1 µM and 25.4 µM | [2] 16.2 µM and 20 µM | [4] 15.8 µM and 20 µM | [5] 17 µM and 15.7 µM | [6] 20 µM | [7] 24 µM and 20 µM | [8] 20 µM and 1.6 µM | [9] 24.8 µM and 20 µM | [10] 15.2 µM and 5.57 µM | [12] 17 µM and 20 µM | [15] 6.32 µM and 5.54 µM | [20] 31.9 µM and 36.2 µM
inactive: [3] | [6] | [11] | [13] | [14] | [16] | [17] | [18] | [19]

Oc1ccc(C2(c3ccc(O)cc3)c3ccccc3-c3ccccc32)cc1
inactive: [13]
active: [1] 6.91 µM and 7.37 µM | [2] 5.4 µM and 3.97 µM | [3] 5.37 µM and 5.3 µM | [4] 9.02 µM and 4.73 µM | [5] 11.1 µM and 20 µM | [6] 29.5 µM and 28.9 µM | [7] 20 µM | [8] 32.4 µM and 32.9 µM | [9] 20 µM | [10] 178 nM and 3.97 µM | [11] 2.87 µM and 2.53 µM | [12] 3.97 µM | [14] 6.24 µM and 5.65 µM | [15] 1.12 µM and 927 nM | [16] 1.47 µM and 1.56 µM | [17] 3.38 µM and 2.61 µM | [18] 3.97 µM and 2.03 µM | [19] 728 nM and 803 nM | [20] 6.03 µM and 7.32 µM

CCC(C)c1cc([N+](=O)[O-])cc([N+](=O)[O-])c1OC(=O)C=C(C)C (stereo unspecified)
inactive: [4] | [7] | [13] | [14]
active: [1] 9.17 µM | [2] 8.21 µM | [3] 32.8 µM | [5] 30.7 µM | [6] 31.2 µM | [8] 36.2 µM | [9] 30.3 µM | [10] 7.73 µM | [11] 7.21 µM | [12] 20.5 µM | [15] 5.09 µM | [16] 12 µM | [17] 9.88 µM | [18] 12.3 µM | [19] 3.95 µM | [20] 13.9 µM

Cc1ccc(OP(=O)(Oc2ccc(C)cc2)Oc2ccc(C)cc2)cc1 (tested in a mixture with another compound)
active: [3] 4.16 µM | [15] 20 µM
inactive: all other assays above

N#CCCCCC#N
inactive: all assays above

COc1ccc(CO)cc1
inactive: all assays above

Oc1cc(Cl)ccc1Cl
inactive: all assays above

O=c1[nH]c(Cl)c(Cl)cc1Cl
inactive: all assays above

CC(=O)/C=C/c1ccccc1
active: [7] 0.104 µM
inactive: all other assays above

C=CC(=O)OCC(CC)CCCC (stereo unspecified)
active: [1] 0.159 µM | [9] 31.7 µM | [11] 27.6 µM | [12] 20 µM | [15] 30.3 µM | [16] 27.5 µM | [17] 30.5 µM | [18] 30.4 µM | [19] 20 µM
inactive: all other assays above

Clc1ccc(-c2ccccc2)cc1
active: [1] 32.9 µM
inactive: all other assays above

CC(C)COP(=O)(OCC(C)C)OCC(C)C
inactive: all assays above

O=[N+]([O-])O
inactive: all assays above
